In the library only some 21% were active in any assay of this set; here they are far more common.
D3 antag = blocks the human D3 dopamine receptor | P35462 | D3R cells, DiscoveRx beta-arrestin luminescence, antagonist mode; hits give low values | max response, negative = inhibition, % | 2.5% of 360,000 active; in the data active = max response below about -50%; inconclusive = no clear call, values can overlap the other calls; also: % is scaled to controls: 0 for no effect and ±100 for the full control effect
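Cells plated overnight at 1500 cells/well, then exposed to library compounds with dopamine controls for 90 minutes at 37 degrees C. DiscoveRx reagent added for 30–60 minutes at room temperature; luminescence read, quantitative HTS format.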
IL-1B inflam inh = inhibitors of inflammasome signaling (IL-1 beta secretion) | THP-1 LPS/ATP IL-1B secretion, AlphaLISA, 16 h; hits give low values | activity change, % at 57.5 µM | 4.7% of 360,000 active | AID 743279; in the data active = activity change below about -50%; inconclusive = mostly about -30% to -49%; also: % is scaled to controls: 0 for no effect and ±100 for the full control effect
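Secreted IL-1B measured by AlphaLISA bead assay after 16 h compound exposure of THP-1 cells; compounds (final up to 57.5 uM) added 1 h before LPS (250 ng/mL) and ATP (1.25 mM) stimulation; lower signal means less secretion.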
D3 ag = activates the human D3 dopamine receptor | max activation, % | AID 652048 | 0.58% of 410,000 active | D3R DiscoveRx beta-arrestin cells, luminescence, 90 min | P35462; in the data active = max activation above about 30%; also: 0% is about no effect
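Agonist-mode cell screen: cells plated at 1500/well and incubated overnight at 37 °C, then exposed to library compounds for 90 min at 37 °C. Detection reagent was added for 30–60 min at room temperature, and luminescence was read.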
ClpP mod = qHTS Assay for Activators of ClpP. purified B. subtilis ClpP, FRET peptide cleavage, 20 min. Potency, µM (highest dose often 57.5 µM), inactives show top-dose activity change, negative = active. 1.9% of 340,000 active; active = well fitted falling curve with a large enough effect; inconclusive = small, poorly fitted or top-dose-only effect; inactive = no such curve, though single readings can be large or run the other way; also: potency is read from the fitted curve at half-maximal effect; the source files actives as falling curves though it sought activators and does not explain the sign; nearly all actives have a fitted effect of over 65% in size
Target sequence (P80244 whole entry, looked up): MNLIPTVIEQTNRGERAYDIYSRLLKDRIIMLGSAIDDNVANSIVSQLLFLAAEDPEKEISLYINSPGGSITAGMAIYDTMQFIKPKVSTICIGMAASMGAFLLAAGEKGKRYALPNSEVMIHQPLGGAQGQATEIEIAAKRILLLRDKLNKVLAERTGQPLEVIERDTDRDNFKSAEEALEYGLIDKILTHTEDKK
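Buffer: 100 mM Tris/HCl pH8, 100 mM KCl, 0.05% low protease BSA, 2.5% glycerol, 0.01% Tween-20. ClpP 10 microg/mL final; 20 min RT; delta FRET normalized to ADEP and DMSO controls.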
DT40 TDP1 CPT = growth inhibition of DT40 Tdp1-/-;hTDP1 cells with camptothecin (screen for TDP1 inhibitors); chicken DT40 Tdp1-/-;hTDP1 cells + 20 nM CPT, ATP luminescence, 48 h; Potency, µM (top dose mostly 46.2 µM), for the others: at the highest dose activity change, negative = growth inhibition, most hits filed as inhibitors; 12% of 420,000 active; AID 686979; also: potency is read from the fitted curve at half-maximal effect; % is scaled to controls: 0 for no effect and ±100 for the full control effect; nearly all actives have a fitted effect of over 55% in size
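Cell growth measured by CellTiter-Glo luminescence after a minimum 48 h, 37 C compound exposure with 20 nM CPT in Tdp1-knockout DT40 cells stably expressing hTDP1, seeded 400/well; qHTS titration format.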
TDP1 cell noCPT = qHTS for Inhibitors of human tyrosyl-DNA phosphodiesterase 1 (TDP1): qHTS in cells in absence of CPT; DT40 Tdp1-/- hTDP1 cells, no CPT, ATP luminescence, 48 h; Potency, µM (doses to about 46.2 µM), for the others: top-dose activity change, negative = growth inhibition, actives largely listed as inhibitors; 15% of 420,000 active; also: potency is read from the fitted curve at half-maximal effect; % is scaled to controls: 0 for no effect and ±100 for the full control effect; nearly all actives have a fitted effect of over 55% in size
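Growth kinetics read by CellTiter-Glo luminescence after ≥48 hr at 37 °C. Cells: DT40 Tdp1-/- stably carrying human TDP1, 400 per well, compound exposure in the absence of CPT (DMSO vehicle).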
* hit, by the source's call; u = inconclusive; x = no result shown; [ ] = dose if it differs, or a comment. Unless noted, calls follow the shape of the dose curve; as a rule, active = well fitted inhibition curve with a large enough effect; inconclusive = small, poorly fitted or top-dose-only effect; inactive = flat fitted curve, though single readings scatter.

SMILES	D3 antag	IL-1B inflam inh	D3 ag	ClpP mod	DT40 TDP1 CPT	TDP1 cell noCPT
Cc1cccc(NC(=O)c2nc[nH]c2C(=O)N2CCN(C(=O)OC(C)(C)C)CC2)c1	0	-2	2	0%	21µM*	u
O=C(NC(=O)c1csnn1)Nc1ccccc1Cl	-17	0	-16	1%	1%	4%
NC(=O)C1CCN(Cc2nc(-c3cccs3)no2)CC1	6	11	-10	-3%	-7%	-6%
Cc1cc(S(=O)(=O)N2CCCC2)ccc1OCC(=O)NC1CCCC1	10	14	10	x	1%	-22%
CCCN(CC1CC1)C(=S)Nc1ccc(Oc2ccccc2)cc1	-17	29	2	-1%	u	16µM*
Cc1cc(O)c2c(c1O)C(=O)C(O)=C(O)C2=O	x	x	x	x	8%[9.04 µM]	-20%[9.04 µM]
Fc1ccc(C(c2nnnn2C2CCCC2)N2CCN(Cc3ccccc3)CC2)cc1 (centres undefined)	-26	-54*	-11	0%	18µM*	u
CCCCCCCC(=O)N/N=C(\C)c1ccc(O)cc1O	0	31	-3	16%	u	u
O=c1[nH]cc(C=NNc2ccccc2)c(=O)[nH]1	16	28	8	-2%	-1%	-8%
COc1ccc(CN2CCNC(=O)C2CC(=O)NCCCC2CCCC2)c(C)c1C (centres undefined)	-8	u	-8	-1%	u	u
CC1CCN(S(=O)(=O)c2ccc3c(ccc(=O)n3CC(=O)NCc3ccccc3)c2)CC1	x	x	-18	-2%	-29%	u
Cc1c(C(=O)NC2CCN(Cc3ccccc3)C2)oc2ccc(Br)cc12 (centres undefined)	-59*	u	-20	x	u	u
COc1ccc(N2CCN(Cc3nc(Cc4cccc(F)c4)no3)C(C)C2)cc1 (centres undefined)	-2	2	8	x	-25%	18µM*
O=[N+]([O-])c1ccc(OCc2n[nH]c(=S)n2-c2ccccc2)cc1	-28	15	-7	-1%	12%	-1%
O=C(CSc1n[nH]c(-c2ccccc2Cl)n1)N1CCN(c2ccc(F)cc2)CC1	x	x	-3	0%	u	u
O=C(c1ccccc1)N1CCC(c2nc(-c3ccc(S(=O)(=O)NCC4CCCO4)cc3)no2)CC1 (centres undefined)	11	-72*	25	-1%	10µM*	10µM*
CCCCCCN1C[C@H](n2cc(C3CC3)nn2)[C@@H](O)C[C@@H]1c1ccc(C)cc1	9	-5	1	1%	21µM*	12µM*
Cc1ccc2c(c1)cc(CN(Cc1ccco1)C(=O)COc1ccccc1)c1nnnn12	17	u	6	-10%	u	23µM*
CCCn1nc2cc(C(=O)NCc3ccc(OC(F)(F)F)cc3)ccc2c1OCC	-30	0	-20	4%	u	-8%
CCCCc1ccc(NC(=O)Nc2cc(C)nn2C)cc1	8	35	5	-1%	2%	-20%
CC(=O)Nc1ccc(NC(=O)CSc2ncc(C(=O)Nc3ccc(F)cc3)c(=O)n2C)cc1	-12	-59*	-14	-6%	18µM*	21µM*
CC1=CC(C)(C)N2C(=O)C3(C(C#N)=C(N)Oc4cc(O)ccc43)c3c(C)c(C)cc1c32 (centres undefined)	u	-73*	-21	0%	u	u
CC(C)c1ccc(N2C(=O)CSC23C(=O)N(C)c2ccccc23)cc1 (centres undefined)	x	x	7	1%	x	x
O=C(c1cc(Cl)ccc1F)N1CCCC(Nc2ccc3c(c2)OCCO3)C1 (centres undefined)	11	-12	-5	-2%	u	u
Nc1cccc(Nc2ccccc2)c1	0	20	-1	0%	0%	1%
CC(C)NC(=O)NC(=O)COC(=O)c1c2c(nc3ccccc13)CCC2	83	u	36*	x	9.2µM*	13µM*

Source: PubChem (National Center for Advancing Translational Sciences (NCATS))
